The campaign covered roughly 320,000 compounds. About 560 (0.17%) were called active. This excerpt belongs to a sample that is enriched for actives. A number with no mark means an inactive call.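 The calls were made as follows: active = inhibition above the campaign's mean inhibition across all tested compounds plus 3 SD (cut at about 9.5% in these data); inactive = the rest.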

Sequence of Serine/threonine-protein phosphatase 5 (Homo sapiens) (P53041 whole entry, looked up): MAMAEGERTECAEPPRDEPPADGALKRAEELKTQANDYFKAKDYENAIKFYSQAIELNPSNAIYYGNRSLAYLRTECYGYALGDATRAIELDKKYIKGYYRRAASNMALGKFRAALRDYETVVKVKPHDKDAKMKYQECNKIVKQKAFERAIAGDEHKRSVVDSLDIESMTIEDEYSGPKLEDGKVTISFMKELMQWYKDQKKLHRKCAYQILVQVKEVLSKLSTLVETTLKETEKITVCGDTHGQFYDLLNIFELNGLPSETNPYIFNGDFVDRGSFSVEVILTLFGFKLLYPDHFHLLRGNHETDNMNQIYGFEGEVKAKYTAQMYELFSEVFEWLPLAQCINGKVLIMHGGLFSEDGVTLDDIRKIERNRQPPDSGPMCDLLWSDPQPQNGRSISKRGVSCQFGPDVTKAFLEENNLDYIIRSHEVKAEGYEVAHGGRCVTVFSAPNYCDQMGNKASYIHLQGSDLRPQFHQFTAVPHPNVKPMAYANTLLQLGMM

The experiment has as its target Serine/threonine-protein phosphatase 5 (Homo sapiens) (UniProt P53041). Kind of experiment: PP5 phosphatase inhibitors, primary screen, biochemical, fluorescence (AID 1987).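 Also: 0% = DMSO only and 100% = 100 µM cantharidin control.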 The following applies: purified PP5c, OMFP substrate fluorescence; at 6.7 µM; active compounds read high.
By inhibition is commonly meant the drop in the measured response relative to a control, in per cent. As for `NNC(=O)c1oc2nc(-c3ccccc3)cc(-c3ccco3)c2c1N`, the inhibition was -0.37%.
`CC(C)(C)S(=O)(=O)c1ccccc1-c1noc(-c2ccccc2)c1C(N)=O`: the inhibition is -0.76%.
`CCOC(=O)Nc1ccc2c(c1)N(C(=O)CCN1CCN(CCO)CC1)c1ccccc1CC2`: the inhibition is 2.46%.
Turning to `COCCOC1CCN(C(=O)c2ccc(OC)c(OC3CCN(C(C)C)CC3)c2)CC1`, the inhibition is 0.82%.
To `COc1cccc(NC(=O)Nc2nnc(N3CCCCC3C)s2)c1` (stereo unspecified) belongs 3.58%; to `COc1ccc(-c2cc(=O)oc3cc(OC(C)C(=O)Nc4ccc(CN5CCOCC5)cc4)ccc23)cc1` (stereo unspecified), 4.28%; to `CC1(C)CC(=O)C=C(NCCCN2CCCC2=O)C1`, -3.07%.
The result for `CCCn1c(C)cc(/C=C(\C#N)C(=O)OCC(=O)Nc2cc(OC)c(OC)c(OC)c2)c1C` reads 0.54%.
The result for `COCCCNC(=O)C1CC(=O)N(CCc2ccc(F)cc2)C1` (stereo unspecified) reads -1.89%; that for `COc1cccc(OC)c1CN(C)C(=O)c1cnccc1C(F)(F)F`, 0.42%; that for `CC1Cc2cc(/C(O)=C3\C(=O)C(=O)N(Cc4cccnc4)C3c3ccccc3F)ccc2O1` (stereo unspecified), -0.96%.
As to `CCN(CC)C(=O)CSc1nnc(CNc2ccc(F)cc2)n1Cc1ccco1`, the inhibition is 3.87%.
To `O=C1Oc2ccccc2C(=O)/C1=C/c1ccccc1O` belongs 4.64%.
The result for `N#Cc1c(-c2ccccc2)cc(-c2ccccc2)nc1SCC(=O)O` reads -0.23%; that for `COc1ccccc1NS(=O)(=O)c1ccc(C)c(C(=O)NCC(c2ccco2)N(C)C)c1` (stereo unspecified), -1.06%.
For the molecule `O=C(CSc1ncnc2sccc12)N1CCN(C(=O)c2cccs2)CC1`, the inhibition is 0.16%.
With `CC(C)CN(C(=O)Cn1c(=O)cnc2ccccc21)C1CCS(=O)(=O)C1` (stereo unspecified), the inhibition was -1.01%.
The result for `CC(C)CCn1cnc2c1c(=O)n(CC(=O)NC(N)=O)c(=O)n2Cc1ccccc1` reads 1.52%.
The result for `FC(F)(F)c1ccc2nnc(-c3c(Cl)cccc3Cl)n2c1` reads -1.13%; that for `CCOC(=O)Nc1ccc2c(c1)N(C(=O)CCCl)c1ccccc1[S@]2=O`, -0.16%.
To `COc1cc(C(F)(F)F)c(C(=O)N(C)c2ccc(Cl)cc2)cn1` belongs 11.3% (active); to `COCC1CCN(C(=O)c2ccc3oc(Cc4ccccc4)nc3c2)C1` (stereo unspecified), 2.88%.
Take `CCn1nnc(NC(=O)c2cc(Cl)c(OC)c(Cl)c2)n1`: the inhibition is 0.92%.
To `CC(=O)c1c(C)[nH]c(C(=O)Nc2cc(S(=O)(=O)N(C)C)ccc2C)c1C` belongs 3.8%; to `O=Cc1c(Nc2ccccc2Cl)nc2ccccn2c1=O`, -0.13%; to `CCOC(=O)Nc1ccc2c(c1)N(C(=O)CN1CCN3CCCC3C1)c1ccccc1CC2` (stereo unspecified), 10.7% (active).

The record behind these values is PubChem BioAssay AID1987 (The Scripps Research Institute Molecular Screening Center, 2009).
